Results filed as inconclusive are left out. Calls of active or inactive are those of the source.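 Rule for the calls, unless noted: active = compound raises insulin release from rat beta cells at 5 mM glucose, no numeric limit stated; inactive = the rest.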

The nature of test [1]: stimulators of nuclear beta-catenin in C2C12, primary screen, imaging, WNT3A-conditioned medium, mouse C2C12, NPC library (AID 1117326; in the data active = nuclear beta-catenin stimulation mostly above about 4.2%, no sharp cut-off; inactive = mostly below about 10%). The settings on record: stronger effect = higher value.
Test [2] can be described thus: stimulators of insulin release from INS-1E, primary screen, cell-based, 5 mM glucose, NPC library (AID 1117329). The settings on record: rat INS-1E insulin secretion, at 10 µM, stronger effect = higher value.
The nature of test [3]: growth inhibition of GSK3B-pretreated HCT116 cells – cell-based, CellTiter-Glo, 0.2 to 20 µM (AID 1117336;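 active = compounds lowering colon cancer cell viability after pretreatment blocking the GSK3B kinase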). The settings on record: HCT116 viability after GSK3B inhibitor, at 20 µM, stronger effect = higher value. In general terms: ATP-based viability assays read luminescence as a measure of living cells.
Test [4] in a line: inhibition of endothelial tube formation, primary screen, imaging, VEGF stimulated, CD31 staining, tube area, NPC library (AID 1117340;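 active = compound that reduces growth-factor-driven endothelial tube area in a mixed cell culture, no cutoff stated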). The settings on record: VEGF-stimulated ADSC/ECFC co-culture, at 10 µM, stronger effect = higher value.
Test [5] is described as follows: glucagon-like peptide 1 release enhancers, primary assay, NCI-H716 cell line, NPC library (AID 1117341;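 active = compound raises GLP1 secretion from the human gut endocrine cells, with no numeric limit stated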). The settings on record: NCI-H716 cells, at 10 µM, stronger effect = higher value.
A short description of test [6]: HCT116 colon cancer cell growth inhibition, primary screen, CellTiter-Glo luminescence, NPC library (AID 1117342;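 active = compounds that lower survival of HCT116 colon cancer cells in the luminescence readout, no numeric limit stated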). The settings on record: at 20 µM (top of the series).
Test [7] is described as follows: CellTiter-Glo luminescent readout of SW480 viability loss, NPC library primary (AID 1117343;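 active = compounds that lower viability of the colon cancer cells in the luminescence readout, with no numeric limit stated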). The settings on record: CellTiter-Glo luminescence; at 20 µM (top of the series) unless noted.
The nature of test [8]: decreased DLD-1 cellular survival, CellTiter-Glo luminescent readout, NPC compound collection, primary HTS (AID 1117346;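 active = compounds that lower survival of DLD-1 colon cancer cells in the luminescence readout, no cutoff given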). To be noted: DLD-1 viability, CellTiter-Glo luminescence; at 20 µM (top of the series).
Test [9] can be described thus: growth inhibition of DIPG glioma cells, dose response, cell-based, SU-DIPG-XVII, MIPE5.0, CellTiter-Glo, qHTS (AID 1347060; cut-off not given, nearly all actives have AC50 up to about 26 µM;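 for AC50: cells exposed to compound for 48 hours before viability readout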). The settings on record: SU-DIPG-XVII viability, CellTiter-Glo ATP luminescence.
A short description of test [10]: growth inhibition of DIPG glioma cells, dose response, cell-based, SU-DIPG-XIII, MIPE4.0, CellTiter-Glo, qHTS (AID 1347061; cut-off not given, nearly all actives have AC50 up to about 37 µM;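 note: cells exposed to compound for 48 hours before readout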). The settings on record: SU-DIPG-XIII viability, CellTiter-Glo ATP luminescence.
A short description of test [11]: growth inhibition of DIPG glioma cells, dose response, cell-based, JHH-DIPG-1, MIPE4.0, CellTiter-Glo, qHTS (AID 1347062; cut-off not given, nearly all actives have AC50 up to about 27 µM). To be noted: JHH-DIPG-1 viability, CellTiter-Glo ATP luminescence.
A short description of test [12]: viability loss in pontine glioma line – cell-based, SU-DIPG-XXV, MIPE5.0, CellTiter-Glo, qHTS, dose response (AID 1347065; cut-off not given, nearly all actives have AC50 up to about 26 µM;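 note: cells exposed to compound for 48 hours before ATP readout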). The settings on record: CellTiter-Glo ATP luminescence.
A short description of test [13]: SU-DIPG-VI glioma cell viability, MIPE4.0 library, CellTiter-Glo luminescence, qHTS (AID 1347066; cut-off not given, nearly all actives have AC50 up to about 30 µM;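 note: cells exposed to compound for 48 hours before readout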). The settings on record: CellTiter-Glo ATP luminescence.
The nature of test [14]: SU-DIPG-XXV glioma cell viability, MIPE5.0 library, qHTS (AID 1347068; cut-off not given, nearly all actives have IC50 up to about 30 µM;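 for IC50: cells exposed to compound for 48 hours before viability readout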). For orientation: qHTS replaces the single test concentration by a dilution series.
Test [15] is described as follows: sensitizers of A549 cells to miR-34 induction, primary screen, imaging, A549 dox-inducible miR-34, nuclei and caspase counts (AID 1347080;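 active = compounds whose cell count with miR-34 switched on is under 0.7 times the count with it off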). The settings on record: A549 miR-34 inducible, Hoechst nuclei count, 48 h.
Test [16] in a line: survival rescue of mitochondrial mutant cells in low glucose, primary screen, MELAS cybrids, Rieske KO mouse fibroblasts, CellTiter-Glo (AID 1508586;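 active = mean z-score across replicates of 1.96 or higher in either the MELAS or the Rieske mutant cell line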;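 note: z relative to plate mean and SD of compound and empty wells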).
Test [17] deals with Aerobactin synthetase IucA (Klebsiella pneumoniae). The experiment in a line: IucA aerobactin synthetase inhibitors, biochemical, Tocris library, absorbance (AID 1345561; call rule not given here;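 note: 100% = enzyme without compound and 0% = no enzyme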). The settings on record: purified IucA enzyme assay, absorbance (OD) read-out; stronger effect = lower value;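 tested at 8 µM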.
Test [18] can be described thus: viability rescue of complex I mutant cybrids, primary screen, cell-based, galactose medium, ATP luminescence (AID 1645843;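 active = z-score of at least 1.8 in each of two replicates, scored against plate mean and spread of sample wells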;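 note: positive z means more ATP and so rescue of galactose-driven cybrid death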). The settings on record: complex I mutant cybrid cells, 72 h, stronger effect = higher value.
Where [19] appears, read: stronger effect = lower value, cell number ratio, induced over uninduced.
The mark [20] stands for this setting: measured here: relative caspase fold change +Dox/-Dox.
Setting [21] is: measured here: total cells with miR-34 induction, stronger effect = lower value.
Where [22] appears, read: measured here: total cells without miR-34 induction.

On to `C[C@@H](NCCCc1cccc(C(F)(F)F)c1)c1cccc2ccccc12`, for which the nuclear beta-catenin stimulation in [1] (at 10 µM) was 35.9% (inactive); in test [1] (stimulation, at 2 µM), -0.4%. For the same molecule, in test [2], the insulin secretion stimulation was 0.2% (inactive). The viability decrease in [3] is 101% (active). In addition, the tube area decrease in test [4] is 99.6% (active). Besides, the GLP1 secretion stimulation in [5] was 20.5% (active). In test [6], the inhibition of viability was 102% (active). Moreover, the viability decrease (inhibition) was 123% (active) in test [7] and 104% (active) in test [8]. Moreover, the AC50 was 16.6 µM (active) in test [9] and 14.8 µM (active) in test [12]. Moreover, the molecule was classed as inactive in test [10], in [11] and in [13]. Also, in test [14], the IC50 was 20.9 µM (active). The fold change was 0.971 (inactive) in test [15] (setting [19]) and 0.761 in test [15] (setting [20]). Besides, the cell count in test [15] (setting [21]) amounted to 5970; in [15] (setting [22]), 6150. In addition, the z-score in test [16] (MELAS cybrid survival, CellTiter-Glo 48 h, stronger effect = higher value) was -0.442 (inactive); in test [16] (Rieske KO mouse fibroblast survival, CellTiter-Glo 72 h), 0.442.

For `CCCCCOC(=O)Nc1nc(=O)n([C@@H]2O[C@H](C)[C@@H](O)[C@H]2O)cc1F`, the nuclear beta-catenin stimulation in test [1] (at 10 µM) is 0.5% (inactive); in [1] (stimulation, at 2 µM), -1.4%. The insulin secretion stimulation in test [2] was -0.1% (inactive). For the same molecule, in [3], the viability decrease was -9.5% (inactive). In addition, in test [4], the tube area decrease is 5.3% (inactive). For the same molecule, in [5], the GLP1 secretion stimulation was -0.5% (inactive). For the same molecule, the inhibition of viability in [6] is 0.7% (inactive). The viability decrease (inhibition) in [7] was -2% (inactive); in test [8] it was -8.6% (inactive). For the same molecule, the molecule was classed as inactive in test [9], in test [10], in test [11], in [13] and in test [14].

In the case of `Cl/C(=C\n1cncn1)c1ccc(Cl)cc1Cl`, the nuclear beta-catenin stimulation is 3.9% (inactive) in test [1] (at 10 µM) and 4% in test [1] (stimulation, at 2 µM). In test [2], the insulin secretion stimulation was 2.4% (inactive). In test [3], the viability decrease was 3% (inactive). Also, the tube area decrease in [4] is -2.8% (inactive). For the same molecule, the GLP1 secretion stimulation in test [5] was -1.4% (inactive). Moreover, the inhibition of viability in [6] was 30.3% (inactive). Moreover, the viability decrease (inhibition) in test [7] was 13.4% (inactive); in [8], 24.2% (inactive). Moreover, the remaining activity in [17] was 121% (inactive). For the same molecule, the fold change in test [15] (setting [19]) is 0.89 (inactive); in test [15] (setting [20]) it was 0.653. In addition, the values for the cell count in test [15] (setting [21]) and in test [15] (setting [22]) were 8590 and 9640, respectively. In addition, the z-score in test [18] was -0.15 (inactive).

Turning to `CC[N+](CC)(CCNC(=O)C(=O)NCC[N+](CC)(CC)Cc1ccccc1Cl)Cc1ccccc1Cl`, the nuclear beta-catenin stimulation is 0.3% (inactive) in [1] (at 10 µM) and 3.3% in [1] (stimulation, at 2 µM). For the same molecule, the insulin secretion stimulation in test [2] is 0.9% (inactive). Also, the viability decrease in test [3] was -14.5% (inactive). In addition, the tube area decrease in test [4] is -8.9% (inactive). Moreover, the GLP1 secretion stimulation in test [5] was 2.4% (inactive). The inhibition of viability in test [6] was 2.83% (inactive). The viability decrease (inhibition) was 6.4% (inactive) in test [7] and -9.9% (inactive) in test [8]. Moreover, in test [17], the remaining activity was 122% (inactive). Moreover, the figures for the fold change in test [15] (setting [19]) and in test [15] (setting [20]) were 0.939 (inactive) and 1.05, respectively. In addition, the cell count in [15] (setting [21]) amounted to 8990; in test [15] (setting [22]), 9570. Also, in test [18], the z-score was 0.25 (inactive).

Take `C[C@H]1C[C@H]2[C@@H]3CCC4=CC(=O)C=C[C@]4(C)[C@H]3C(=O)C[C@]2(C)[C@@]1(O)C(=O)CO`: the nuclear beta-catenin stimulation was 0.1% (inactive) in test [1] (at 10 µM) and 1.2% in test [1] (stimulation, at 2 µM). Further, the insulin secretion stimulation in [2] was 1.5% (inactive). For the same molecule, in [3], the viability decrease is 19% (inactive). Further, the tube area decrease in test [4] was -11% (inactive). The GLP1 secretion stimulation in test [5] was 0.7% (inactive). Besides, the inhibition of viability in test [6] is -1.9% (inactive). The viability decrease (inhibition) in test [7] was 0.2% (inactive); in test [8], 5.4% (inactive). Also, the molecule was classed as inactive in [9], in test [10], in test [11], in test [12], in test [13] and in test [14].

Broadly, the AC50 is the concentration at which the activity in the assay is half-maximal. Broadly, the IC50 is the concentration needed to halve the response being measured. As a reminder, the remaining activity is the signal under treatment as a percentage of the control signal.
